Measured values from PubChem BioAssay.
Results filed as inconclusive are left out. Activity calls are given as the source filed them. Cut-off not given; nearly all actives show AC50 up to about 30 µM.

Test: viability loss in pontine glioma line – cell-based, SU-DIPG-IV, MIPE4.0, CellTiter-Glo, qHTS, dose response (AID 1347063);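 further: compound exposure lasted 48 hours before the viability readout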
Details: CellTiter-Glo ATP luminescence

Compound | AC50 | outcome
COc1cc([C@@H]2c3cc4c(cc3[C@H](O)[C@H]3COC(=O)[C@@H]23)OCO4)cc(OC)c1OC | 0.0372 µM (active) | –
COc1ccc([C@@H]2CC(=O)c3c(O)cc(O[C@@H]4O[C@H](CO[C@@H]5O[C@@H](C)[C@H](O)[C@@H](O)[C@H]5O)[C@@H](O)[C@H](O)[C@H]4O)cc3O2)cc1O | – | inactive
C[C@H]1O[C@@H](O[C@H]2[C@@H](O)C[C@H](O[C@H]3[C@@H](O)C[C@H](O[C@H]4CC[C@@]5(C)[C@H](CC[C@@H]6[C@@H]5C[C@@H](O)[C@]5(C)[C@@H](C7=CC(=O)OC7)CC[C@]65O)C4)O[C@@H]3C)O[C@@H]2C)C[C@H](O)[C@@H]1O | 0.241 µM (active) | –
CC1(C)[C@@H](O[C@H]2O[C@H](C(=O)O)[C@@H](O)[C@H](O)[C@H]2O[C@@H]2O[C@H](C(=O)O)[C@@H](O)[C@H](O)[C@H]2O)CC[C@]2(C)[C@H]3C(=O)C=C4[C@@H]5C[C@@](C)(C(=O)O)CC[C@]5(C)CC[C@@]4(C)[C@]3(C)CC[C@@H]12 | – | inactive
CCC[C@@H]1C[C@@H](C(=O)N[C@@H]([C@H]2O[C@H](SC)[C@H](O)[C@@H](O)[C@H]2O)[C@@H](C)O)N(C)C1 | – | inactive
COc1c(O)cc2c(c1O)[C@@H]1O[C@H](CO)[C@@H](O)[C@H](O)[C@H]1OC2=O | – | inactive
CN[C@H](CC(C)C)C(=O)N[C@H]1C(=O)N[C@@H](CC(N)=O)C(=O)N[C@H]2C(=O)N[C@H]3C(=O)N[C@H](C(=O)N[C@H](C(=O)O)c4cc(O)cc(O)c4-c4cc3ccc4O)[C@H](O)c3ccc(c(Cl)c3)Oc3cc2cc(c3O[C@@H]2O[C@H](CO)[C@@H](O)[C@H](O)[C@H]2O[C@H]2C[C@](C)(N)[C@H](O)[C@H](C)O2)Oc2ccc(cc2Cl)[C@H]1O | – | inactive
C=C(C)[C@@H]1CC[C@]2(C(=O)O)CC[C@]3(C)[C@H](CC[C@@H]4[C@@]5(C)CC[C@H](O)C(C)(C)[C@@H]5CC[C@]43C)[C@@H]12 | – | inactive
C[C@@H]1[C@H](O)[C@@H](C)/C=C/C=C/C=C/C=C/C=C/C=C/C=C/[C@H](O[C@@H]2O[C@H](C)[C@@H](O)[C@H](N)[C@@H]2O)C[C@@H]2O[C@](O)(C[C@@H](O)C[C@@H](O)[C@H](O)CC[C@@H](O)C[C@@H](O)CC(=O)O[C@H]1C)C[C@H](O)[C@H]2C(=O)O | 6.62 µM (active) | –
COc1ccc(-c2cc(=O)c3c(O)cc(O[C@@H]4O[C@H](CO[C@@H]5O[C@@H](C)[C@H](O)[C@@H](O)[C@H]5O)[C@@H](O)[C@H](O)[C@H]4O)cc3o2)cc1O | – | inactive
CC(C)(O)CC[C@@H](O)[C@](C)(O)[C@H]1CC[C@@]2(O)C3=CC(=O)[C@@H]4C[C@@H](O)[C@@H](O)C[C@]4(C)[C@H]3CC[C@]12C | – | inactive
COc1cc([C@@H]2c3cc4c(cc3[C@@H](O[C@@H]3O[C@@H]5CO[C@@H](c6cccs6)O[C@H]5[C@H](O)[C@H]3O)[C@H]3COC(=O)[C@H]23)OCO4)cc(OC)c1O | 0.332 µM (active) | –
CC(C)(S)[C@@H](N)C(=O)O | – | inactive
C[C@H](CCC(=O)O)[C@H]1CC[C@H]2[C@@H]3[C@H](O)C[C@@H]4C[C@H](O)CC[C@]4(C)[C@H]3CC[C@]12C | – | inactive
CCC(=O)NCC[C@@H]1CCc2ccc3c(c21)CCO3 | – | inactive
CC[C@@]1(O)C[C@H](O[C@H]2C[C@H](N(C)C)[C@H](O[C@H]3C[C@H](O)[C@H](O[C@H]4CCC(=O)[C@H](C)O4)[C@H](C)O3)[C@H](C)O2)c2c(cc3c(c2O)C(=O)c2c(O)cccc2C3=O)[C@H]1C(=O)OC | 0.469 µM (active) | –
CC1(C)[C@@H](O)CC[C@]2(C)[C@H]3C(=O)C=C4[C@@H]5C[C@@](C)(C(=O)O)CC[C@]5(C)CC[C@@]4(C)[C@]3(C)CC[C@@H]12 | – | inactive
COc1ccc(CCC(=O)c2c(O)cc(O[C@@H]3O[C@H](CO)[C@@H](O)[C@H](O)[C@H]3O[C@@H]3O[C@@H](C)[C@H](O)[C@@H](O)[C@H]3O)cc2O)cc1O | – | inactive
C[C@H]1C[C@H]2[C@@H]3CCC4=CC(=O)C=C[C@]4(C)[C@@]3(F)[C@@H](O)C[C@]2(C)[C@@]1(O)C(=O)CO | – | inactive
